# Compound activity as filed in PubChem.
# BH1578 lux ind = inducers of Vibrio cholerae quorum light production without autoinducers | V. cholerae BH1578 lux reporter, luminescence, 6 h | 0.16% of 350,000 active | activation, % at 18.7 µM | AID 588436; in the data active means activation mostly above about 9.7%, no sharp cut-off; inconclusive means no clear call, values can overlap the other calls; inactive means mostly below about 3.7%
# Anthrax LF inh2 = blocks Bacillus anthracis lethal factor protease | P15917 | multiplex microsphere protease cleavage assay, LF | inhibition, % at 10 µM | 0.12% of 360,000 active; further: plate controls were buffer without enzyme for full effect and enzyme alone for no effect
# Target sequence (P15917 whole entry, looked up): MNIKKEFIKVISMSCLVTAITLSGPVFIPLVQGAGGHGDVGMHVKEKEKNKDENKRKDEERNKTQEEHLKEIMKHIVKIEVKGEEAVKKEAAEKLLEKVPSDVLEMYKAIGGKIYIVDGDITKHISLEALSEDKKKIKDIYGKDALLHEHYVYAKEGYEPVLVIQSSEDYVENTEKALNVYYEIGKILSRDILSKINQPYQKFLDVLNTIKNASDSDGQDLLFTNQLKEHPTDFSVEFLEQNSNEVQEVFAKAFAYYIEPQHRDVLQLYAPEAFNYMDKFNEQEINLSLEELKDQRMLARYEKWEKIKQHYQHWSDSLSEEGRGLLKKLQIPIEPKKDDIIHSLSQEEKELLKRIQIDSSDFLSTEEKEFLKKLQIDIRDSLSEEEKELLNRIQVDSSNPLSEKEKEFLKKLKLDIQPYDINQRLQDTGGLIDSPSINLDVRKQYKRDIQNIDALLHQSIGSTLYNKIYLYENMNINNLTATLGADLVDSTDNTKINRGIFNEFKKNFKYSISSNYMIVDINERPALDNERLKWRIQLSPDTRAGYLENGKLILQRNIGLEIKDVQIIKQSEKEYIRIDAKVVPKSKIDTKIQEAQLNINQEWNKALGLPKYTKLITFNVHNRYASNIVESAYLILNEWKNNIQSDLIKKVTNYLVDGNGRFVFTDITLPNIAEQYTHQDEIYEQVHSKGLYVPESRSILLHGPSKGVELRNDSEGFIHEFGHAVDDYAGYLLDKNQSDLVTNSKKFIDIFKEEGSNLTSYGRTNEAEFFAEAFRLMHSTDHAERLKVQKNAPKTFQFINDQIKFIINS
# Autofluor counter = counter-screen for toxin protease inhibitors: compound fluorescence. compound autofluorescence counterscreen, microsphere flow cytometry; stronger effect = higher value. fluorescence intensity (test concentration not listed). 3.1% of 360,000 active. AID 624483; in the data active means fluorescence intensity above about 16000; inconclusive means no clear call, values can overlap the other calls
# BoNT-A LC inh2 = blocks Botulinum neurotoxin A light chain protease; multiplex microsphere protease substrate cleavage, flow cytometry; inhibition, % at 10 µM; 0.17% of 360,000 active; further: plate controls were buffer without enzyme for full effect and enzyme alone for no effect
# BoNT-F LC inh = BoNT F light chain protease inhibition | 0.22% of 360,000 active | inhibition, % at 10 µM | Multiplex microsphere protease cleavage assay, flow cytometry | AID 588497; in the data active means inhibition above about 35%, passing the limit was not always enough; inconclusive means no clear call, values can overlap the other calls; further: plate controls were buffer without enzyme for full effect and enzyme alone for no effect
# BJeLR lethal = kills HRASV12-expressing BJeLR cells | BJeLR (HRASV12) viability, CellTiter-Glo ATP luminescence, 48 h | inhibition, % (no concentration beside the values) | 0.17% of 300,000 active | AID 1554; in the data active means inhibition above about 50%; inconclusive means no clear call, values can overlap the other calls
# BoNT-A LC CP1 = BoNT/A light chain protease inhibition; 3% of 720 active; inhibition, % at 10 µM; AID 602139; multiplex microsphere protease assay, flow cytometry; shares compounds with BoNT-F LC inh; in the data active means inhibition above about 32%
# BoNT-F LC CP1 = inhibitors of Botulinum neurotoxin F light chain protease | shares compounds with BoNT-F LC inh | multiplex microsphere protease cleavage assay, flow cytometry | inhibition, % at 10 µM | 720 tested, under 10 active | AID 602140; call rule not given here
# LF protease CP1 = inhibitors of Bacillus anthracis lethal factor protease | shares compounds with BoNT-F LC inh | multiplex microsphere protease cleavage assay, LF | inhibition, % at 10 µM | 720 tested, under 10 active; call rule not given here
# * hit, by the source's call; i = inactive; u = inconclusive; x = no result given. A selection: hits, their analogues and other compounds. The true share with any hit is near 3.7%. Unless noted, no stated cut-off is given here; in the data, active means inhibition above about 30%; inconclusive means no clear call, values can overlap the other calls; inactive means below that.
SMILES,BH1578 lux ind,Anthrax LF inh2,Autofluor counter,BoNT-A LC inh2,BoNT-F LC inh,BJeLR lethal,BoNT-A LC CP1,BoNT-F LC CP1,LF protease CP1
Cc1ccc(S(=O)(=O)N2CCOCC2)cc1NC(=O)CN(C)CC(=O)Nc1cccc(F)c1,-1,2,3589,0,3,x,x,x,x
COc1ccc(NS(=O)(=O)c2cccc(C(=O)Nc3cccc(C(=O)O)c3)c2)cc1,0,-10,4059,-2,u,4,1,15,-4
COC(=O)CCSc1cc([N+](=O)[O-])cc2c1c(C1OCCO1)nn2-c1ccccc1,i,14,2047,33*,5,3,8,0,2
CCOC(=O)C1CCN(C(c2cc3c(C)ccc(C)c3[nH]c2=O)c2nnnn2C2CCCCC2)CC1 (configuration not stated),21,10,38836*,15,109*,0,1,-3,0
Cc1cc(Cl)ccc1NS(=O)(=O)c1c(C)[nH]c(=O)[nH]c1=O,i,0,3569,-2,10,9,x,x,x
CCCCC(=O)NCc1ccc2c(c1)cc(C)n2C,-16,47*,10959,43*,17,-3,2,-5,-1
COc1ccc(S(=O)(=O)N2CCN(Cc3ccc(OC)c(OC)c3)CC2)cc1,2,42*,3690,-6,u,10,-2,-2,-2
CCOC(=O)C1(C)CCCN1C(=O)c1cccc2ccccc12 (configuration not stated),i,-3,3356,0,2,x,x,x,x
c1ccc2c(C3=NNC(=NC4CC4)SC3)c[nH]c2c1,8,12,4586,41*,-10,6,7,-19,9
O=C(O)C1C2C=CC(C2)C1C(=O)N1CCc2ccccc21 (configuration not stated),0,6,3667,4,39*,-17,-2,-8,-1
C[C@@H]1CN([C@@H](C)CO)C(=O)CCCn2cc(nn2)CO[C@H]1CN(C)S(=O)(=O)c1ccc2ccccc2c1,i,-9,3704,-1,-9,x,x,x,x
CCc1ccc(-c2cc(C(F)(F)F)n3nc(C(=O)Nc4c(C)nn(Cc5ccccc5C)c4C)cc3n2)s1,-3,30*,19939*,29,19,-12,3,-4,4
CCOC(=O)CCCCC(=O)c1[nH]c(=O)[nH]c1CSc1nc2ccccc2[nH]1,i,0,7134,5,36*,-6,0,-6,-3
COc1ccc2nc(C)cc(NCc3ccc(F)cc3)c2c1,-1,14,84261*,16,134*,6,-11,74*,7
O=C(Cn1cnc2sc(-c3ccccc3)cc2c1=O)NCCc1ccccc1,0,0,4551,1,45*,6,1,2,2
COc1ccc(-c2nnc(-c3ccc(N)cc3)o2)cc1,-1,-6,9135,1,7,-7,x,x,x
CCN(CC)C(=O)C(Sc1ccccc1)c1ccccc1 (configuration not stated),0,u,u,19,57*,-1,-1,-4,-3
COc1ccc(C2CC(c3ccc(F)cc3)n3nc(NC(=O)c4ccco4)nc3N2)cc1 (configuration not stated),-1,-9,6286,-1,-4,-13,-2,-12,-5
COc1ccc(NC(=O)c2cc(-c3cc(F)ccc3OC(C)C)n[nH]2)c(C)c1,1,2,3298,0,-12,x,x,x,x
CCCC(C(=O)NC(C)(C)CC)N(CC1CCCO1)C(=O)CNS(=O)(=O)c1ccc(F)cc1 (configuration not stated),i,30*,2952,1,2,4,0,-4,4
Cc1ccc(Nc2cc(=O)n(C)c(=O)[nH]2)cc1C,-1,3,3815,0,4,x,x,x,x
NC(=O)C1CCN(c2ccc(S(=O)(=O)N3CCCCC3)cn2)CC1,0,1,3452,0,-3,-1,x,x,x
Cc1ccccc1Cn1ccc(NC(=O)c2cc3nc(-c4ccco4)cc(C(F)(F)F)n3n2)n1,i,0,2854,0,-3,-3,x,x,x
Nc1ccc(Br)cc1,0,x,x,x,x,x,x,x,x
O=C(NCc1cccc(Cl)c1)N1CCN(S(=O)(=O)c2ccccc2F)CC1,i,-7,3551,6,69*,2,0,-7,4
SMILES,BH1578 lux ind,Anthrax LF inh2,Autofluor counter,BoNT-A LC inh2,BoNT-F LC inh,BJeLR lethal,BoNT-A LC CP1,BoNT-F LC CP1,LF protease CP1
CSc1ccc(Cn2c(C)c(C(=O)NCc3ccc(F)cc3)sc2=O)cc1,i,-1,5599,-1,7,x,x,x,x
Nc1nc2ccccc2nc1N1CCCC1,0,1,11493,32*,42*,-5,-1,1,1
CCOC(=O)[C@]12CCCC=C1N(Cc1ccc(Cl)cc1Cl)C(=O)[C@H](CC(=O)NCCc1ccccc1OC)C2,x,1,5140,0,3,x,x,x,x
COc1ccc(CN2CCN(CC3CC3)CC2CCO)c(C)c1C (configuration not stated),0,43*,4181,-1,-46,16,-1,-3,-1
N#Cc1nc(Cc2ccccc2)oc1N1CCN(c2ccccc2)CC1,i,-4,10460,0,-7,2,x,x,x
OC(c1ccccc1)(c1nc(-c2ccc(F)c(Cl)c2)cs1)C(F)(F)F (configuration not stated),0,2,4207,0,3,x,x,x,x
COC(=O)c1ccc2c(c1)C(C)(C)C(/C=C/c1ccc(O)cc1)=[N+]2C,-1,-2,10719,4,-18,29,x,x,x
COc1ccc(OC)c(NC(=O)C2(C)CCN2C(=O)CC2CC2)c1 (configuration not stated),-1,-7,3069,0,-4,x,x,x,x
CC(C)C[C@H]1CN([C@@H](Cc2ccccc2)CN2CCC[C@@H]2CN2C(=O)C(=O)NC[C@@H]2Cc2ccccc2)C(=O)C(=O)N1CC1CCCCC1,x,6,5423,0,-4,x,x,x,x
CCOC(=O)CCCCC(=O)c1[nH]c(=O)[nH]c1CN1CCOCC1,1,4,5310,10,59*,12,-1,-3,-1
O=S1(=O)C[C@H](N2CCN(CCO)CC2)[C@@H](COCc2ccccc2)N1,x,0,6173,0,-7,x,x,x,x
Cc1ccccc1NS(=O)(=O)c1cccc(C(=O)Nc2cccc(C(=O)O)c2)c1,-2,5,4073,-2,u,-8,-1,-4,-1
O=C(Nc1ccc(F)cc1F)c1ccc(-n2cccn2)nc1,i,-2,4024,0,-5,-2,x,x,x
Cc1ccc(-c2nnc(-c3cccnc3)o2)cc1,i,7,3110,5,56*,-5,0,2,4
CCSc1nnc(-c2sc3nnc(-c4ccccc4)c(-c4ccccc4)c3c2N)o1,x,56*,5874,80*,52*,0,86*,27,40*
CC(C)C1C(=O)N(Cc2cn(Cc3ccco3)nn2)CCS(=O)(=O)N1Cc1ccc(-c2ccc(Cl)c(Cl)c2)cc1 (configuration not stated),0,-1,3966,0,3,x,x,x,x
Cc1cc(S(=O)(=O)N2CCCCC2)c(C)s1,0,-1,6619,-2,-3,-7,x,x,x
